# Laboratory results reported in PubChem BioAssay AID686965 (The Scripps Research Institute Molecular Screening Center, 2013).
# Unmarked numbers belong to inactive results. How the calls were made is not given here.
# Test: GFP fluorescence inhibitors and quenchers, late-stage follow-up, artefact control for Rin1-Abl interaction inhibitor project, biochemical, dose response, round 2 (AID 686965)
# Details: GFP fluorescence quenching/inhibition counterscreen
row,Compound,IC50
1,O=c1cc(OCc2ccccc2)cc[nH]1,> 67.5 µM
2,COc1ccc(COc2ccnc(OC)c2)cc1,> 67.5 µM
3,COc1cc(OCc2ccc(F)cc2)ccn1,> 67.5 µM
4,COc1cc(OCc2ccccc2)ccn1,> 67.5 µM
5,Cn1ccc(OCc2ccccc2)cc1=O,> 67.5 µM
6,COc1ccc(COc2cc[nH]c(=O)c2)cc1,> 67.5 µM
7,COc1ccc(COc2ccn(C)c(=O)c2)cc1,> 67.5 µM
8,Cn1ccc(OCc2ccc(F)cc2)cc1=O,> 67.5 µM
9,O=c1cc(OCc2ccc(F)cc2)cc[nH]1,> 67.5 µM
10,Nc1cc(OCc2ccccc2)ccn1,> 67.5 µM
